This note sets out measurements from PubChem BioAssay (EPA / NIEHS).

Records with an inconclusive call do not appear. Some compounds were tested as several samples or in several runs, with calls that do not always agree. Activity calls are given as the source filed them. The calls were made as follows, unless noted: active = hit-call score of the fitted dose curve at least 0.9, where 1 is the maximum; inactive = score below 0.9.

Assay [1] is described as follows: CCTE_Simmons_MITO_basal_resp_rate: CCTE's HepG2 Seahorse XF Respirometric Screening Assay at Basal Respiratory State, Simmons Lab (AID 2284001). The settings on record: actives raise or lower the signal. In a few lines: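 HepG2 respirometry; 7-pt titration 125 nM–100 uM final; kinetic OCR at 6 min intervals for 72 min; n=3 biological, technical singles; DMSO baseline, gain or loss fit; fenpyroximate (decrease) and 2,4-DNP (increase) controls.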

Assay [2] in a line: CCTE_Simmons_MITO_max_resp_rate: CCTE's HepG2 Seahorse XF Respirometric Screening Assay at Maximal Respiratory State [uncoupled], Simmons Lab (AID 2284002). Conditions: actives raise or lower the signal. The gist of the method:
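Maximal (FCCP-uncoupled) respiration rate in HepG2, from Seahorse kinetic OCR over 72 min at 6 min cycles. Compounds at 125 nM–100 uM final, 7 points, three biological replicates; both directions fit relative to DMSO.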

A short description of assay [3]: CCTE_Simmons_MITO_inhib_resp_rate: CCTE's HepG2 Seahorse XF Respirometric Screening Assay at Inhibited Respiratory State [full ETC block], Simmons Lab (AID 2284006). The settings on record: actives raise or lower the signal. The gist of the method: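 Compound injected onto HepG2 cells (125 nM–100 uM final, 7 points); FCCP then rotenone/antimycin A added. Oxygen consumption read every 6 min (3 min mix, 3 min measure) for 72 min. Inhibited-state OCR fitted against DMSO.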

A short description of assay [4]: CCTE_Simmons_MITO_viability: CellTiter-Glo Viability Assessment for CCTE's HepG2 Seahorse XF Respirometric Screening Assay [post-hoc], Simmons Lab (AID 2284007; active = hit-call score of the fitted dose curve at least 0.9, where 1 is the maximum). In a few lines: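 After the Seahorse oxygen-consumption sequence (basal, FCCP, rotenone/antimycin A; 72 min total), HepG2 viability was scored as ATP content by bioluminescence. Chemicals ran at seven concentrations up to 100 uM final for 90 min.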

Assay [5] can be described thus: CCTE_Shafer_MEA_acute_spike_number: CCTE's Neural Acute Assay for Total Number of Spikes, Shafer Lab (AID 2284008).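 As to AC50: curve fitted for decrease in spike count so AC50 reflects inhibitors.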 The gist of the method: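 Total spike count from 40 min recordings before and during compound exposure (0.03-40 uM), given as per-well percent change. Cortical cultures from rat, DIV 13 or 15, 37 C; adaptive detection threshold 8x rms noise.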
Assay [6] can be described thus: CCTE_Shafer_MEA_acute_firing_rate_mean: CCTE's Neural Acute Assay for Mean Firing Rate, Shafer Lab (AID 2284009).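 Also: analyzed for loss of signal so actives lower firing rate relative to DMSO.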 In a few lines:
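Percent change in well-mean firing rate was derived from extracellular spikes detected at 8x rms noise (300-5000 Hz band-pass) before and after a 40-min compound exposure. Cultures were primary rat cortical neurons, tested at 0.03-40 uM.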

Assay [7] in a line: CCTE_Harrill_HTTr_Viability_MCF7: CCTE's 6-hour Cell Viability Assessment for the High-Throughput Transcriptomics (HTTr) Platform, in MCF-7 cells cultured in DMEM + 10% fetal bovine serum, Harrill Lab (AID 2284010). In a few lines: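 Cells were dosed with chemicals in an eight-point dilution series, imaged 6 hours later for propidium iodide uptake, and the endpoint was analyzed by bidirectional fitting against DMSO as negative control.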

A short description of assay [8]: CCTE_Harrill_HTTr_Apoptosis_MCF7: CCTE's 6-hour Apoptosis Assessment for the High-Throughput Transcriptomics (HTTr) Platform, in MCF-7 cells cultured in DMEM + 10% fetal bovine serum, Harrill Lab (AID 2284011). In a few lines: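 High-content imaging of CellEvent Caspase 3/7 Green signal follows a six-hour exposure, with eight concentrations per chemical. MCF-7 cells grown in DMEM plus 10% fetal bovine serum; activity fitted in both directions against DMSO.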

Assay [9] in a line: CCTE_Shafer_MEA_acute_burst_number: CCTE's Neural Acute Assay for Single-Electrode Bursts, Shafer Lab (AID 2284013). The gist of the method: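 Spontaneous network activity of primary rat cortical neurons was recorded extracellularly on microelectrode arrays at 37 C, with 40-min periods before and during exposure to 0.03-40 uM compound on DIV 13 or 15.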
Assay [10] can be described thus: CCTE_Shafer_MEA_acute_burst_duration_mean: CCTE's Neural Acute Assay for Mean Burst Duration, Shafer Lab (AID 2284014).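 Also: hits are decreases in mean burst duration relative to DMSO controls.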 In a few lines: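 Read-out is the per-well percent change in mean burst duration (first to last spike within a single-electrode burst) between 40-min recordings before and after compound. Cultures were primary rat cortical neurons on MEAs, dosed at 0.03-40 uM on DIV 13 or 15.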

Assay [11] is described as follows: CCTE_Shafer_MEA_acute_per_burst_spike_number_mean: CCTE's Neural Acute Assay for Average Number of Spikes Per Burst, Shafer Lab (AID 2284015).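 Also: hits are decreases in mean spikes per burst versus baseline.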 The gist of the method: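 We recorded spontaneous network firing of rat cortical neurons for 40 min before and 40 min during exposure to compound at 0.03-40 uM, at 37 C. Spikes were detected adaptively at 8x rms noise, and the change in average spikes per burst was fitted against DMSO.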

Assay [12] can be described thus: CCTE_Shafer_MEA_acute_interburst_interval_mean: CCTE's Neural Acute Assay for Mean Interburst Interval, Shafer Lab (AID 2284016).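 Also: percent change of mean interburst interval versus each well's own pre-dose baseline; curves fitted for decrease in interburst interval relative to DMSO.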 In a few lines:
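MEA recording of spontaneous network bursting in primary rat cortical cultures; mean interburst interval was compared before and after a 40-min compound exposure (0.03-40 uM) and expressed as percent change, relative to DMSO.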

Assay [13] can be described thus: CCTE_Shafer_MEA_acute_burst_percentage_mean: CCTE's Neural Acute Assay for Percentage of Spikes in a Burst, Shafer Lab (AID 2284017).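 As to AC50: curve fitted for loss of signal so potency reflects decreased burst percentage.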 In a few lines:
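Compounds were tested at 0.03-40 uM on primary rat cortical neuron networks grown over microelectrodes, with at least three wells per compound. Spontaneous firing was recorded for 40 min before and 40 min after dosing, and the change in burst percentage was computed per well.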

Assay [14] is described as follows: CCTE_Shafer_MEA_acute_burst_percentage_std: CCTE's Neural Acute Assay for Standard Deviation of Burst Percentage, Shafer Lab (AID 2284018).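 Also: fitted in the negative direction so actives lower burst percentage SD.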 In a few lines: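 Value is percent change from baseline in the across-electrode SD of spikes-in-bursts percentage, wells with >/= 10 active electrodes. Acute 40-min exposure to 0.03-40 uM on DIV 13 or 15 rat cortical cultures, recorded at 37 C after 40-min baseline.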

Assay [15] is described as follows: CCTE_Shafer_MEA_acute_per_network_burst_spike_number_mean: CCTE's Neural Acute Assay for Average Number of Spikes in a Network Burst, Shafer Lab (AID 2284019). In a few lines: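 Read-out is mean spike count per network burst, taken as percent change between a 40-min pre-exposure and a 40-min post-exposure recording per well. Rat primary cortical neurons on MEAs at 37 C, DIV 13 or 15; compounds at 0.03-40 uM.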

The target in assay [16] is Nucleoli Translocation, AR (gene 367) (UniProt P10275). In words: UPITT_HCI_U2OS_AR_TIF2_Nucleoli_Antagonist: University of Pittsburgh U2OS Androgen Receptor-Transcriptional Intermediary Factor 2 (AR-TIF2) Antagonism High Content Imaging Assay for Nucleoli Translocation (AID 2283997; active = hit-call score of the fitted dose curve at least 0.9, where 1 is the maximum). In a few lines: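 Measured quantity was AR-RFP fluorescence localized to nucleoli in engineered U2OS cells also bearing TIF2-GFP, acquired on automated high-content imagers. Primary testing used 20 uM compound; actives were confirmed in triplicate wells.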
Chain of Nucleoli Translocation, AR (gene 367) (P10275 whole entry, looked up): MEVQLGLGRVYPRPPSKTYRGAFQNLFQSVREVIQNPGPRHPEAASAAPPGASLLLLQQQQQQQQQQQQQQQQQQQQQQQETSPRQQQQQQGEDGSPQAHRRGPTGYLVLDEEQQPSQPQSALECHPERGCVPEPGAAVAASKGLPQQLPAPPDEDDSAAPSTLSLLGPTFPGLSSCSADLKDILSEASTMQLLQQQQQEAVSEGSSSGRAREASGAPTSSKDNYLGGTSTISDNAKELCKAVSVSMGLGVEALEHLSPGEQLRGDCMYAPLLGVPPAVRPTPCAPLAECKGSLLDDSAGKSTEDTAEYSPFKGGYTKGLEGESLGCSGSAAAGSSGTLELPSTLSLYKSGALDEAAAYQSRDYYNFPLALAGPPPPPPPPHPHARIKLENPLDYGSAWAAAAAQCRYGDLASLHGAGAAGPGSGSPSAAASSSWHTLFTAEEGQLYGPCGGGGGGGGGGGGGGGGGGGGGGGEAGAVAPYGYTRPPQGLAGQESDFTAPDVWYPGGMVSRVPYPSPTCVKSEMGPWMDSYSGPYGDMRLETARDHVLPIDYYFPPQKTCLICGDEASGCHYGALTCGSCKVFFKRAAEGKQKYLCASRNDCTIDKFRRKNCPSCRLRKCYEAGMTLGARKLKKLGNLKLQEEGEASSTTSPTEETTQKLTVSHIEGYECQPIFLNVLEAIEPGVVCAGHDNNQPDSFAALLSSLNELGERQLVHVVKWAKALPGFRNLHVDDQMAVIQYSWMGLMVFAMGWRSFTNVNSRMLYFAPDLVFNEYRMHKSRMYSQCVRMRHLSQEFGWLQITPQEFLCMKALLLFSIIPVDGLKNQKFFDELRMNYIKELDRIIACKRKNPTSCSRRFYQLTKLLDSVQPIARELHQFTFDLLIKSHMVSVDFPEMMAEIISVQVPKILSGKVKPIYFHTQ

The target is the same in assay [17]. In words: UPITT_HCI_U2OS_AR_TIF2_Nucleoli_Agonist: University of Pittsburgh U2OS Androgen Receptor-Transcriptional Intermediary Factor 2 (AR-TIF2) Agonism High Content Imaging Assay for Nucleoli Translocation (AID 2283998; active = hit-call score of the fitted dose curve at least 0.9, where 1 is the maximum). In a few lines:
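Nucleolar translocation of AR-RFP, with TIF2-GFP coexpressed in human osteosarcoma U2OS, imaged by high-content fluorescence. Compounds tested singly at 20 uM final, confirmed in triplicate, then titrated 0.195–50 uM final; gain-of-signal relative to DMSO.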

The target in assay [18] is Ratio of Nucleoli Translocation and Cytoplasm, AR (gene 367) (UniProt P10275). In words: UPITT_HCI_U2OS_AR_TIF2_Nucleoli_Cytoplasm_Ratio_Antagonist: University of Pittsburgh U2OS Androgen Receptor-Transcriptional Intermediary Factor 2 (AR-TIF2) Antagonism High Content Imaging Assay for Ratio of Nucleoli Translocation and Cytoplasm (AID 2283999; active = hit-call score of the fitted dose curve at least 0.9, where 1 is the maximum;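 also: antagonists lower the DHT-driven ratio of nucleolar to cytoplasmic red signal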). In a few lines: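 Human osteosarcoma U2OS line, AR fused to RFP, coactivator TIF2 fused to GFP. Cpds 20 uM final, 0.2% DMSO (screen); 0.195–50 uM final, 0.5% DMSO (CRC). Endpoint: nucleoli/cytoplasm red signal ratio, DHT as baseline, loss-of-signal antagonist mode.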
Chain of Ratio of Nucleoli Translocation and Cytoplasm, AR (gene 367) (P10275 whole entry, looked up, the tested form may be a part): as the sequence (P10275 whole entry, looked up) above

Assay [19] shares this target. In words: UPITT_HCI_U2OS_AR_TIF2_Nucleoli_Cytoplasm_Ratio_Agonist: University of Pittsburgh U2OS Androgen Receptor-Transcriptional Intermediary Factor 2 (AR-TIF2) Agonism High Content Imaging Assay for Ratio of Nucleoli Translocation and Cytoplasm (AID 2284000; active = hit-call score of the fitted dose curve at least 0.9, where 1 is the maximum;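 also: hits raise the red nucleolar to cytoplasm ratio above vehicle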). The gist of the method: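 Read-out first: nucleolar-to-cytoplasm ratio of red (AR-RFP) signal, quantified by high-content imaging in U2OS cells co-expressing TIF2-GFP. Activity is scored as signal increase over DMSO. Single-point screening used 20 uM final (0.2% DMSO).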

The nature of assay [20]: CCTE_Harrill_HTTr_CellCount_MCF7: CCTE's Cell Proliferation Assessment for the High-Throughput Transcriptomics (HTTr) Platform, Harrill Lab (AID 2284012; active = hit-call score of the fitted dose curve at least 0.9, where 1 is the maximum;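 also: count of Hoechst-stained nuclei per well by high-content imaging in MCF-7 cells; cells exposed to compound for six hours; intended direction is loss of nuclei count meaning fewer cells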). The gist of the method:
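Chemicals in eight-point dilution series are added to MCF-7 cells for six hours, nuclei are stained with Hoechst and imaged, and per-well nuclei counts are fitted in both directions relative to DMSO controls.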

In the case of `C#CCC1=C(C)C(OC(=O)C2C(C=C(C)C)C2(C)C)CC1=O` (centres undefined), the concentration at half-maximal activity (AC50) in assay [1] was 34.9 µM (active); in assay [2], 33.7 µM (active); in [5], 27.4 µM (active); in assay [6], 27.4 µM (active); in assay [9] it was 13.3 µM (active); in assay [10], 15.5 µM (active). Further, the results for the AC50 in assay [13] and in assay [14] were 12.7 µM (active) and 19.9 µM (active), respectively. The call in assay [3], in [4], in assay [7], in [8], in [11] and in [12] was inactive. In addition, the compound was called inactive in assay [15].

Consider `C[N+]1(C)CCCCC1`, for which the call in assay [16], in assay [17], in [18], in assay [19], in [5] and in assay [6] was inactive. Further, the outcome in assay [7], in assay [8], in [20], in assay [9], in assay [10] and in assay [11] was inactive. For the same compound, the call in [12], in [13], in assay [14] and in [15] was inactive.

As to `CC(C)[C@H](C(=O)O[C@H](C#N)c1cccc(Oc2ccccc2)c1)c1ccc(Cl)cc1`, the outcome in assay [5], in assay [6], in assay [7], in assay [10], in assay [11] and in assay [12] was inactive. The outcome in assay [14] and in assay [15] was inactive. The AC50 in assay [9] was 0.928 µM (active); in [13], 0.958 µM (active).

Regarding `COc1cccc(C(=O)NN(C(=O)c2cc(C)cc(C)c2)C(C)(C)C)c1C`, the outcome in assay [7] and in [20] was inactive.

Consider `CSc1nc(NC(C)C)nc(NC(C)C)n1`, for which the result in [7], in assay [8] and in assay [20] was inactive.

On to `CCOP(=S)(OCC)SCCSCC`, for which the outcome in assay [1], in [2], in [3], in [5], in assay [6] and in assay [7] was inactive. Moreover, the outcome in [9], in assay [10], in [11], in assay [12], in [13] and in [14] was inactive. For the same compound, the compound was called inactive in assay [15].

As to `CCNc1nc(Cl)nc(NC(C)(C)C#N)n1`, the outcome in assay [7] was inactive.

For the compound `CSc1nnc(C(C)(C)C)c(=O)n1N`, the result in [7] was inactive.

On to `CCOP(=S)(OCC)OC(Cl)C(Cl)(Cl)Cl` (centres undefined), for which the outcome in assay [7], in assay [8] and in assay [20] was inactive.

On to `COP(=O)(NC(C)=O)SC` (centres undefined), for which the outcome in assay [5], in assay [6], in assay [7], in [20], in assay [9] and in assay [10] was inactive. Moreover, the outcome in assay [11], in assay [12], in [13], in assay [14] and in assay [15] was inactive. Further, the AC50 is 0.124 µM (active) in assay [11], 0.0544 µM (active) in assay [12], 0.792 µM (active) in assay [13] and 4.26 µM (active) in assay [14].
